# Measured values from PubChem BioAssay AID743363 (Broad Institute, 2014).
# Calls of active or inactive are those of the source. How the calls were made is not given here.
# Assay: interference with FL-DTB/streptavidin displacement signal, dose response, counter-screen, biochemical, dry powder samples (AID 743363)
# Conditions: FL-DTB/streptavidin fluorescence displacement counter-screen, BioD coupled; series mostly up to 10 µM
row,SMILES,outcome
1,CS(=O)(=O)c1ccc(N2CCN(C(=O)c3ccc4c(c3)OCO4)CC2)cc1,inactive
2,COc1cccc(NC(=O)N2CC[C@@H]3[C@@H](CO)N(C)c4ccc(-c5cccc(F)c5)cc4[C@@H]32)c1,inactive
3,CC(=O)c1ccc(N2CCN(C(=O)c3cccc4c3OCO4)CC2)cc1,inactive
4,CC(=O)c1ccc(N2CCN(C(=O)c3ccccc3Cl)CC2)cc1,inactive
5,CN1c2ccc(-c3ccc(F)cc3)cc2[C@H]2[C@H](CCN2C(=O)Nc2cc(F)ccc2F)[C@H]1CO,inactive
6,CC(=O)c1ccc(N2CCN(C(=O)c3ccc4c(c3)OCO4)[C@H](C)C2)cc1,inactive
7,COc1ccccc1NC(=O)N1CC[C@@H]2[C@@H](CO)N(C)c3ccc(-c4ccc(F)cc4)cc3[C@@H]21,inactive
8,COc1ccc(C(=O)N2CCN(c3ccc(C(C)=O)cc3)CC2)cc1OC,inactive
9,CC(=O)c1ccc(N2CCN(C(=O)c3ccc4c(c3C)OCO4)CC2)cc1,inactive
10,CC(=O)c1ccc(N2CCN(C(=O)c3ccccc3F)CC2)cc1,inactive
11,COCC(=O)N1CC[C@@H]2[C@@H](CO)N(C)c3ccc(-c4cccc(F)c4)cc3[C@@H]21,inactive
12,COc1ccc(NC(=O)N2CC[C@@H]3[C@@H](CO)N(C)c4ccc(-c5ccc(F)cc5)cc4[C@@H]32)cc1,inactive
13,N#Cc1ccc(N2CCN(C(=O)c3ccc4c(c3)OCO4)CC2)cc1,inactive
14,CC(=O)c1ccc(N2CCN(C(=O)c3ccc4snnc4c3)CC2)cc1,inactive
15,CN1c2ccc(-c3cccc(F)c3)cc2[C@H]2[C@H](CCN2C(=O)Cc2cccnc2)[C@H]1CO,inactive
16,CC(=O)c1ccc(N2CCN(C(=O)c3ccc(Cl)c(Cl)c3)CC2)cc1,inactive
17,CCCNC(=O)N1CC[C@@H]2[C@@H](CO)N(C)c3ccc(-c4ccc(F)cc4)cc3[C@@H]21,inactive
18,CC(C)NC(=O)N1CC[C@@H]2[C@@H](CO)N(C)c3ccc(-c4ccc(F)cc4)cc3[C@@H]21,inactive
19,CN1c2ccc(-c3cccc(F)c3)cc2[C@H]2[C@H](CCN2C(=O)Cc2ccccc2)[C@H]1CO,inactive
20,CC(=O)c1ccc(N2CCN(C(=O)Nc3ccc4c(c3)OCO4)CC2)cc1,inactive
21,CC(C)NC(=O)N1CC[C@@H]2[C@@H](CO)N(C)c3ccc(-c4cccc(F)c4)cc3[C@@H]21,inactive
22,COC(=O)c1ccc(N2CCN(C(=O)c3ccc4c(c3)OCO4)CC2)cc1,inactive
23,CN(C)S(=O)(=O)c1ccc(N2CCN(C(=O)c3ccc4c(c3)OCO4)CC2)cc1,inactive
24,COc1ccccc1C(=O)N1CCN(c2ccc(C(C)=O)cc2)CC1,inactive
25,CN1c2ccc(-c3cccc(F)c3)cc2[C@@H]2[C@@H](CCN2C(=O)c2ccc3c(c2)OCO3)[C@H]1CO,inactive
26,CN1c2ccc(-c3cccc(F)c3)cc2[C@H]2[C@H](CCN2C(=O)CCCCCCC(=O)O)[C@H]1CO,inactive
27,COC(=O)CCCCCCC(=O)N1CC[C@@H]2[C@@H](CO)N(C)c3ccc(-c4cccc(F)c4)cc3[C@@H]21,inactive
28,CCCCCCCC(=O)N1CC[C@@H]2[C@@H](CO)N(C)c3ccc(-c4cccc(F)c4)cc3[C@@H]21,inactive
29,CC(=O)c1ccc(N2CCN(C(=O)c3ccc4ocnc4c3)CC2)cc1,inactive
30,CC(=O)c1ccc(N2CCN(C(=O)c3cc4c(cn3)OCO4)CC2)cc1,inactive
